Measured values as given in the antibiotic and cytotoxicity screens of Wong et al. (2023).
About 1,500 (3.8%) of roughly 39,000 compounds were called active. What follows is part of a selection rich in actives, with near analogues and random picks from the rest.

What follows are compounds tested on HSkMC (human skeletal muscle cells) (assay: cytotoxicity call (relative viability < 0.9)). Conditions: 10 µM.

Row | SMILES | cytotoxicity call
1 | C[C@@H]1CCCCO[C@H](CN(C)S(=O)(=O)c2cccs2)[C@@H](C)CN([C@@H](C)CO)C(=O)c2cc(NC(=O)Nc3ccc(C(F)(F)F)cc3)ccc2O1 | active
2 | C[C@H](CO)N1C[C@H](C)[C@@H](CN(C)C(=O)Nc2cccc3ccccc23)Oc2ccc(NC(=O)Nc3ccc4c(c3)OCO4)cc2C1=O | inactive
3 | C[C@H](CO)N1C[C@H](C)[C@H](CN(C)Cc2ccc(-c3ccccc3)cc2)Oc2ccc(NS(=O)(=O)c3ccc(F)cc3)cc2C1=O | inactive
4 | CO[C@@H]1CN(C)C(=O)c2cc(NS(C)(=O)=O)ccc2OC[C@@H](C)N(C(=O)C2CCOCC2)C[C@@H]1C | inactive
5 | CN1CCN(C(=O)C[C@@H]2CC[C@@H]3[C@H](COC[C@H](O)CN3Cc3ccc(Oc4ccccc4)cc3)O2)CC1 | inactive
6 | COc1ccc(C#Cc2ccc3c(c2)[C@@]2(C(=O)N3C(=O)N[C@@H](C)c3ccccc3)[C@H](c3ccc(OCCO)cc3)N3[C@H](c4ccccc4)[C@H](c4ccccc4)OC(=O)[C@H]3[C@@H]2C(=O)O)cc1 | active
7 | NC1CCN(C(=O)N2CCCC2)CC1 | inactive
8 | C[C@@H]1CCCCO[C@@H](CN(C)Cc2ccccc2)[C@@H](C)CN([C@H](C)CO)C(=O)c2cc(NC(=O)Nc3cccc4ccccc34)ccc2O1 | inactive
9 | CCOCCCNc1nc2c([nH]1)c(=O)n(C)c(=O)n2C | inactive
10 | C[C@@H]1CN([C@H](C)CO)C(=O)c2cccc(NC(=O)Nc3ccccc3)c2O[C@H]1CN(C)Cc1ccc(Cl)c(Cl)c1 | inactive
11 | Cc1ccc(S(=O)(=O)Nc2ccc3c(c2)CC(=O)N([C@@H](C)CO)C[C@@H](C)[C@H](CN(C)C(=O)NC(C)C)O3)cc1 | inactive
12 | COc1cccc(NC(=O)N(C)C[C@@H]2OCc3ccccc3-c3c(n(C)c4ccccc34)C(=O)N([C@@H](C)CO)C[C@H]2C)c1 | inactive
13 | C[C@@H]1CCCCO[C@@H](CN(C)S(=O)(=O)c2ccccc2)[C@H](C)CN([C@@H](C)CO)C(=O)c2cc(NS(C)(=O)=O)ccc2O1 | inactive
14 | OC[C@H]1CC[C@@H]2O[C@H](CCc3ccc(C#CCc4ccccc4)cc3)[C@@H](n3cc(-c4ccccc4)nn3)C[C@@H]2O1 | inactive
15 | COc1ccc(S(=O)(=O)N(C)C[C@H]2Oc3ncc(C#CC4(O)CCCC4)cc3C(=O)N([C@@H](C)CO)C[C@@H]2C)cc1 | inactive
16 | C[C@@H]1CCCCO[C@H](CN(C)CC2CCCCC2)[C@@H](C)CN([C@H](C)CO)C(=O)c2cc(NC(=O)Nc3ccc(C(F)(F)F)cc3)ccc2O1 | active
17 | O=c1ccoc2cc(O)c([C@H]3O[C@H](CO)[C@@H](O)[C@H](O)[C@@H]3O)c(O)c12 | inactive
18 | C[C@H]1CN([C@@H](C)CO)C(=O)c2cc(NC(=O)Nc3ccc(F)cc3)ccc2O[C@@H]1CN(C)Cc1ccc(C(F)(F)F)cc1 | inactive
19 | C[C@@H]1CN([C@H](C)CO)C(=O)c2cc(NC(=O)Nc3ccc(C(F)(F)F)cc3)ccc2O[C@@H]1CN(C)Cc1ccc(C(F)(F)F)cc1 | active
20 | C[C@H]1CN([C@@H](C)CO)C(=O)c2cc(NC(=O)Nc3ccccc3)ccc2O[C@H]1CN(C)Cc1ccc(Oc2ccccc2)cc1 | inactive

Row | SMILES | cytotoxicity call
21 | C[C@H]1CN([C@@H](C)CO)C(=O)Cc2cc(NC(=O)C3CCCCC3)ccc2O[C@@H]1CN(C)Cc1ccc(-c2ccccc2)cc1 | inactive
22 | CO[C@H]1CN(C)C(=O)c2ccc(NC(=O)Nc3ccc(Cl)cc3)cc2OC[C@@H](C)N(C(=O)Nc2c(C)noc2C)C[C@H]1C | inactive
23 | C[C@@H]1CN([C@H](C)CO)C(=O)Cc2cc(NC(=O)Nc3ccc(C(F)(F)F)cc3)ccc2O[C@@H]1CN(C)Cc1ccc(Cl)c(Cl)c1 | active
24 | CCSc1nnc2c(=O)[nH]c(=O)[nH]c2n1 | inactive
25 | O=C(C[C@@H]1C[C@H]2c3cc(NC(=O)Nc4ccccc4F)ccc3O[C@H]2[C@@H](CO)O1)NCc1ccc(Oc2ccccc2)cc1 | inactive
26 | COc1ccc(S(=O)(=O)Nc2ccc3c(c2)C(=O)N([C@H](C)CO)C[C@H](C)[C@H](CN(C)S(C)(=O)=O)OCCCC[C@H](C)O3)cc1 | inactive
27 | C[C@@H]1CN([C@H](C)CO)C(=O)Cc2cc(NC(=O)Nc3ccc4c(c3)OCO4)ccc2O[C@H]1CN(C)Cc1ccc(C(F)(F)F)cc1 | active
28 | O=C(N1CCOCC1)[C@]1(CCS(=O)(=O)c2ccccc2)N=C(c2ccc(OCCCO)cc2)O[C@@H]1c1ccccc1 | inactive
29 | NCc1nncn1-c1ccc(F)cc1 | inactive
30 | COc1ccc2c3c(n(c2c1)C)[C@@H](CO)N(C[C@]13CN(C1)C(=O)Nc1cccc(c1)F)C(=O)C1CCOCC1 | inactive
31 | C[C@H](CO)N1C[C@H](C)[C@H](CN(C)Cc2ccc(Cl)c(Cl)c2)Oc2ccc(NC(=O)Cc3ccccc3)cc2C1=O | inactive
32 | C[C@@H]1CN([C@H](C)CO)C(=O)c2cc(NC(=O)Nc3ccccc3)ccc2O[C@@H]1CN(C)Cc1ccc(C(F)(F)F)cc1 | active
33 | O=C(CN1CCOCC1)NCC[C@@H]1CC[C@H](NC(=O)c2ccc3c(c2)OCO3)[C@@H](CO)O1 | inactive
34 | Cc1ccc(S(=O)(=O)Nc2cccc3c2O[C@@H](CN(C)S(C)(=O)=O)[C@@H](C)CN([C@H](C)CO)C3=O)cc1 | inactive
35 | COCCNC(=O)NC(=O)COC(=O)c1cccn1C | inactive
36 | C[C@@H]1CN([C@@H](C)CO)C(=O)Cc2cc(NC(=O)Nc3ccc(C(F)(F)F)cc3)ccc2O[C@@H]1CN(C)Cc1ccccc1 | active
37 | O=C(O)CN(CC(=O)O)Cc1cc2c(-c3ccccc3C(=O)O)c3cc(CN(CC(=O)O)CC(=O)O)c(=O)cc-3oc2cc1O | inactive
38 | C[C@@H]1CN([C@@H](C)CO)C(=O)c2cc(NC(=O)Cc3cn(C)c4ccccc34)ccc2O[C@H]1CN(C)Cc1ccc(Oc2ccccc2)cc1 | inactive
39 | C[C@@H]1CN([C@@H](C)CO)C(=O)c2cc(NC(=O)Nc3cccc4ccccc34)ccc2O[C@@H](C)CCCCO[C@H]1CN(C)Cc1ccc2c(c1)OCO2 | active
40 | Cc1noc(C)c1S(=O)(=O)Nc1ccc2c(c1)C(=O)N([C@H](C)CO)C[C@H](C)[C@@H](CN(C)C(=O)Nc1ccc(F)cc1)OCCCC[C@H](C)O2 | inactive

Row | SMILES | cytotoxicity call
41 | C[C@@H]1CN([C@H](C)CO)C(=O)Cc2cc(NS(=O)(=O)c3ccc(Cl)cc3)ccc2O[C@H]1CN(C)Cc1ccc(Cl)c(Cl)c1 | active
42 | Cc1noc(C)c1S(=O)(=O)N(C)C[C@H]1OCCCC[C@H](C)Oc2ccc(NS(=O)(=O)c3cn(C)cn3)cc2C(=O)N([C@H](C)CO)C[C@@H]1C | inactive
43 | C[C@@H]1CN([C@H](C)CO)C(=O)CCCn2nncc2CO[C@@H]1CN(C)Cc1cccc2c1OCCCO2 | inactive
44 | COc1cccc(S(=O)(=O)Nc2ccc3c(c2)[C@@H]2C[C@H](CC(=O)N4CCCCC4)O[C@H](CO)[C@@H]2O3)c1 | inactive
45 | C[C@H]1CN([C@@H](C)CO)C(=O)c2cccc(NC(=O)c3ccc(-c4nccs4)cc3)c2O[C@H]1CN(C)Cc1ccc(Oc2ccccc2)cc1 | inactive
46 | C[C@H](CO)N1C[C@H](C)[C@@H](CN(C)CC2CCOCC2)Oc2cc(C#Cc3ccccc3F)ccc2S1(=O)=O | inactive
47 | COc1ccc(NC(=O)N(C)C[C@H]2Oc3c(NS(C)(=O)=O)cccc3C(=O)N([C@H](C)CO)C[C@@H]2C)cc1 | inactive
48 | NC(=S)c1cnccn1 | inactive
49 | C[C@@H]1CN([C@H](C)CO)C(=O)Cc2cc(NC(=O)Nc3ccc(C(F)(F)F)cc3)ccc2O[C@H]1CN(C)S(C)(=O)=O | inactive
50 | C[C@@H]1CN([C@H](C)CO)C(=O)c2cccc(NC(=O)Nc3ccc(C(F)(F)F)cc3)c2O[C@@H]1CN(C)Cc1ccc(C(F)(F)F)cc1 | active
51 | COc1ccc(NC(=O)Nc2cccc3c2O[C@H](CN(C)C(=O)Nc2ccc(C(F)(F)F)cc2)[C@@H](C)CN([C@@H](C)CO)C3=O)cc1 | inactive
52 | C=c1cc(C)ccc1=C1NN=C(NC(C)=O)O1 | inactive
53 | Cc1ccccc1-c1ccc2c(c1)O[C@H](CN(C)C(=O)Nc1ccc(C(F)(F)F)cc1)[C@H](C)CN([C@@H](C)CO)S2(=O)=O | inactive
54 | CC(=O)Oc1cc2c(c(C)c1OC(C)=O)CC=C1[C@@]2(C)CC[C@@]2(C)[C@H]3C[C@](C)(C(=O)O)CC[C@]3(C)CC[C@]12C | active
55 | C[C@@H]1CN([C@H](C)CO)C(=O)Cc2cc(NC(=O)Nc3ccc(F)cc3)ccc2O[C@@H]1CN(C)Cc1ccc(Cl)c(Cl)c1 | active
56 | O=C(C[C@H]1CC[C@H](NS(=O)(=O)c2ccccc2)[C@H](CO)O1)NCc1ccncn1 | inactive
57 | COc1ccc(NC(=O)CSC2=NC(C)=C(C(=O)Nc3nc4ccccc4s3)[C@H](c3ccco3)C2C#N)cc1 (some centres undefined) | inactive
58 | O=C1CN(S(=O)(=O)Cc2ccccc2)C[C@@H]2[C@H](c3ccc(C#Cc4ccc(F)cc4)cc3)[C@@H](CO)N12 | inactive
59 | COc1ccc(CN(C)C[C@H]2OCCCC[C@@H](C)Oc3ccc(NC(=O)c4ccccc4)cc3C(=O)N([C@H](C)CO)C[C@H]2C)cc1 | inactive
